The source made the active and inactive calls. The calls were made as follows: active = hit-call score of the fitted dose curve at least 0.9, where 1 is the maximum; inactive = score below 0.9.
read-out: Cytochrome P450 3A4 (Homo sapiens) (UniProt P08684); assay: LTEA_HepaRG_CYP3A4: Life Technologies and Expression Analysis (LTEA) Assay for CYP3A4 using HepaRG (AID 2283487); conditions: mRNA level, 48 h; actives raise or lower the signal
Method: LTEA_HepaRG is a cell based, multiplexed-readout assay that uses HepaRG, a human liver cell line, with measurements taken at 48 hours after chemical dosing on a 96-well plate.LTEA_HepaRG_CYP3A4 is one of 102 assay component(s) measured in the LTEA HepaRG cell culture assay. It is a marker of NR mediated metabolism.Data from the assay component LTEA_HepaRG_CYP3A4 was analyzed into 1 endpoint. This assay endpoint, LTEA_HepaRG_CYP3A4, was analyzed with bidirectional fitting relative to DMSO as the negative control and baseline of activity. Using a type of inducible reporter, measures of mRNA induction for gain or loss-of-signal activity can be used to understand regulation of transcription factor activity. To generalize the intended target to other relatable targets, this assay endpoint is annotated to the cyp intended target family, where the subfamily is xenobiotic metabolism.
A total of 1060 chemcials from the ToxCast library were tested in eight-point concentration-response experiments. Cell culture and cytotoxicity assays were conducted at Thermo Fisher Scientific's Custom Services facility (Madison, WI). A single lot of human HepaRG cells (Thermo Fisher Scientific, Frederick, MD) was used for the cell culture experiments. 96-well format collagen type I coated plates of human HepaRG cells were prepared using established methods. Briefly, cryopreserved HepaRG cells were thawed, plated at a density of approximately 100,000 cells/well in HepaRG Thaw, Plate, and General Purpose media (HPRG770, Thermo Fisher Scientific), and incubated for 48 hours. 0.5% DMSO was selected as vehicle control to balance the requisite need of DMSO in HepaRG cultures to maintain differentiation (for example, baseline metabolism, proportions of hepatocytes vs. cholangiocytes), while enabling further hepatic receptor pathway activation (for example, PXR and CAR) in response to chemical exposure. 48 hours after plating, the culture medium was replaced with HepaRG Serum-Free Incudtion Media. Cells were exposed to each test chemical in duplicate and maintained in CO2 incubators for another 48 hours. Chemical plates were thawed to room temperature and 200x concentrations of treatment groups were prepared. 8-point conentration-reponse curves were made with the highest exposure at 100 uM, followed by half-log dilutions, all in 0.5% DMSO. Each test plate contained variouse controls, induction positive controls (1mM phenobarbital), cytotoxicity positive controls ([…] aflatoxin B1), vehicle controls (0.5% DMSO), and total lysis controls (0.5% DMSO). Cell morphology images were taken using an Essen IncuCyte FLR automated microscope, with six 96-well plates imaged in about 24 minutes. Images were captured and exported and JPEG files. Spent culture media was transfered to black-well plates for the LDH assay, and remaining media was sorted at -80 C for later use. Cells were treated with RLT buffer and frozen until shipped for gene expression analysis. Total RNA was isolated from the cell suspension in 75 uL of Buffer RLT (Qiagen, Germantown, MD 20874) by Quintiles/Expression Analysis (Durham, NC) using a custom isolation procedure. Total RNA from each plate well was transferred to a preamplification plate. Fluidigm's 96.96 Dynamic ArrayTM (Fluidigm, Amsterdam, the Netherlands) technology was used for gene expression analyses by quantitative reverse transcription polymerase chain reaction (qRT-PCR, performed by Quintiles/Expression Analysis, Durham, NC)89. Standard TaqManTM Assays (Applied Biosystems/ThermoFisher Scientific, Foster City, CA) were used to assess the expression of 93 genes selected based on their selectivity and sensitivity to important hepatic receptors known to be modulated by environmental chemicals; importance in human hepatocyte functionality; and hepatotoxicity. […]

Sequence of Cytochrome P450 3A4 (Homo sapiens) (P08684 whole entry, looked up): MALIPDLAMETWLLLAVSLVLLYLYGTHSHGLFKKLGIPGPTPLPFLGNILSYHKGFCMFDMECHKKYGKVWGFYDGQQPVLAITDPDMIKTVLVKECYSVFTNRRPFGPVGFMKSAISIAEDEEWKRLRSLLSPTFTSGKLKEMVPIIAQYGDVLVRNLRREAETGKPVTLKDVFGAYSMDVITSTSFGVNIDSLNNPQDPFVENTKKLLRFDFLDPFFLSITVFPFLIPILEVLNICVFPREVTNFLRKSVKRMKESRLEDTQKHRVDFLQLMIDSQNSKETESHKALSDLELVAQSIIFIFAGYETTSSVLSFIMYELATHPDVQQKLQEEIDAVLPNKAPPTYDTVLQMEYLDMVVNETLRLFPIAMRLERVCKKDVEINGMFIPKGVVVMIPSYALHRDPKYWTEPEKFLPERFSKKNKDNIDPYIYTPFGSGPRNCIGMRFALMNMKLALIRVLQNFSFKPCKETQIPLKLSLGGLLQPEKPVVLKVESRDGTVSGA

Row | SMILES | outcome | AC50
1 | CCCCc1ccccc1 | inactive | 
2 | CN(C)C(=O)Cl | inactive | 
3 | ClC(Cl)c1ccccc1 | inactive | 
4 | CC(C)(C)OOC(C)(C)C | inactive | 
5 | c1nc[nH]n1 | inactive | 
6 | CCN(CC)c1ccccc1 | inactive | 
7 | Cc1cccc(N)c1 | inactive | 
8 | [N-]=[N+]=[N-] | inactive | 
9 | c1ccc2c(c1)Nc1ccccc1S2 | inactive | 
10 | c1cc2c3c(cccc3c1)CC2 | inactive | 
11 | O=P1(N(CCCl)CCCl)NCCCO1 (centres undefined) | inactive | 
12 | CCOC(=O)c1ccccc1C(=O)OCC | inactive | 
13 | CC(Cc1ccc(OCC(=O)O)cc1)NCC(O)c1csc(C(F)(F)F)n1 (centres undefined) | inactive | 
14 | CCOc1ccc(C(C)(C)COCc2cccc(Oc3ccccc3)c2)cc1 |  | 4.91 µM (active)
15 | O=[N+]([O-])c1ccc(Cl)c(Cl)c1 | inactive | 
16 | CSC(C)(C)C=NO | inactive | 
17 | CCNc1nc(Cl)nc(NC(C)(C)C)n1 |  | 2.11 µM (active)
18 | CCCCN(CCCC)SN(C)C(=O)Oc1cccc2c1OC(C)(C)C2 |  | 8.27 µM (active)
19 | CCCCN(CCCC)N=O | inactive | 
20 | CCC1(c2ccccc2)C(=O)N=C(O)NC1=O (centres undefined) |  | 50 µM (active)

Row | SMILES | outcome | AC50
21 | CCCCCCCc1ccc(O)cc1 | inactive | 
22 | ClC1=C(Cl)C2(Cl)C3C(Cl)C(Cl)CC3C1(Cl)C2(Cl)Cl (centres undefined) |  | 4.39 µM (active)
23 | CCOP(=S)(Oc1ccc([N+](=O)[O-])cc1)c1ccccc1 (centres undefined) |  | 4.84 µM (active)
24 | CC(Cl)(Cl)C(=O)O | inactive | 
25 | Nc1cc2c3c(c1)C(c1ccccc1)=N[C@@H](NC(=O)c1cccnc1)C(=O)N3CC2 |  | 7.78 µM (active)
26 | O=C(O)C1C(C(=O)O)C2(Cl)C(Cl)=C(Cl)C1(Cl)C2(Cl)Cl (centres undefined) | inactive | 
27 | Nc1ccc2ccccc2c1 | inactive | 
28 | Nc1ccc(Cl)cc1 | inactive | 
29 | Cc1ccc([N+](=O)[O-])cc1C | inactive | 
30 | CCOS(=O)(=O)OCC | inactive | 
31 | O=[N+]([O-])c1ccccc1 | inactive | 
32 | CCC(C)(C)c1ccc(O)cc1 | inactive | 
33 | CCOP(=S)(OCC)SCSCC |  | 13.9 µM (active)
34 | O=C(O)C(Cl)Cl | inactive | 
35 | OCC1CO1 (centres undefined) | inactive | 
36 | ClC(Cl)(Cl)c1ccccc1 | inactive | 
37 | O=P(Oc1ccccc1)(Oc1ccccc1)Oc1ccccc1 |  | 3.44 µM (active)
38 | Cc1ccc(N)cc1N | inactive | 
39 | c1ccc(OP(Oc2ccccc2)Oc2ccccc2)cc1 | inactive | 

Reference: PubChem BioAssay (EPA / NIEHS)
